Drawing on PubChem BioAssay AID651813 (National Center for Advancing Translational Sciences (NCATS), 2012), this text covers Potency and max response for 92 compounds.

Out of some 2,100 compounds screened, about 1,100 (52%) were called active. Inconclusive results (about 27%) are left out. So high a share suggests a set chosen from earlier hits. The list shows a part of the results. A number with no mark means an inactive call. Calls come from the whole dose curve; as a rule, active = well fitted inhibition curve with a large enough effect; inconclusive = small, poorly fitted or top-dose-only effect; inactive = no such curve, though single readings can be large or run the other way.
Potency is the fitted concentration of half-maximal effect.

The experiment deals with DNA dC->dU-editing enzyme APOBEC-3G (Homo sapiens) (UniProt Q9HC16). As to the kind of experiment: qHTS for inhibitors of Vif-A3G interactions: Cherry picks counterscreen.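 For max response: max response given as percent of control signal.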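 Note: hits raise yellow fluorescence by blocking Vif-driven A3G-eYFP degradation; nearly all actives have a fitted effect of over 70% in size.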 The note with it: HeLa A3G-eYFP + Vif (tagged APOBEC3G with the HIV-1 protein that degrades it), eYFP fluorescence, 24 h. In a few lines: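 Readout is eYFP fluorescence (488 nm excitation, 500-530 nm emission) measured on Acumen Explorer after 24 h compound exposure, several concentrations, at 37 deg C. Cells: HeLa stably co-expressing Vif and C-terminally eYFP-tagged A3G; MG132 positive control.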
DNA dC->dU-editing enzyme APOBEC-3G (Homo sapiens), sequence (Q9HC16 whole entry, looked up): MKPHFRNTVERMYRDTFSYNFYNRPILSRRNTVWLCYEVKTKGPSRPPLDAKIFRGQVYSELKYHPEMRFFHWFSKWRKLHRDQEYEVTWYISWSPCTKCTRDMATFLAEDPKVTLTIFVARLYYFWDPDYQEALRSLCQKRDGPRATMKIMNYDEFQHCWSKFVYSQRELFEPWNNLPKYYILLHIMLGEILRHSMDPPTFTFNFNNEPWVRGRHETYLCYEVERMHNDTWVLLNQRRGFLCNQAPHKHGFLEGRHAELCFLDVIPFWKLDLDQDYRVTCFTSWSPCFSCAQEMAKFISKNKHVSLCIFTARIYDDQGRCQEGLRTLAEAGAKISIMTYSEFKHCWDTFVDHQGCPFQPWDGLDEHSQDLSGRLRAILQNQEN
A general note: qHTS replaces the single test concentration by a dilution series.
Regarding `CC(C)n1cc(/C=C/c2cc[n+](C)cc2)c2ccccc21`, the Potency is 3.53 µM (active).

`COc1ccc2nc3ccccc3nc2c1NC(=O)c1ccc(Cl)cc1`: the Potency was 18.4 µM (active). Consider `CCCCN(C(=O)c1ccc([N+](=O)[O-])s1)c1c(N)n(CCCC)c(=O)[nH]c1=O`, for which the max response was -2.12%.

As for `CC(C)(C)OC(=O)NCc1ccc(NC(=O)c2nc[nH]c2C(=O)NCCCNC(=O)c2[nH]cnc2C(=O)Nc2ccc(CNC(=O)OC(C)(C)C)cc2)cc1`, the max response is 4.7%. Turning to `O=C(Nc1ccc(Cl)cn1)c1cccc(S(=O)(=O)N2CCCCCC2)c1`, the max response is 1.56%.

Take `COc1ccc(OC)c(NC(=O)c2sc3nc(Cc4ccccc4)cc(C(F)(F)F)c3c2N)c1`: the Potency is 3.66 µM (active). Still for that read-out and setting: the same measure for `CC(/C=N/NC(=O)c1cc(-c2ccc3ccccc3c2)n[nH]1)=C\c1ccco1`: 14 µM (active); for `Cc1cccc(Cn2c(=O)n(CCCC(=O)NCc3ccco3)c(=O)c3ccccc32)c1`: 14 µM (active). Same read-out and setting: for `CCn1c(SCC(=O)c2c[nH]c3ccccc23)nnc1-c1cccs1` the value was 18.4 µM (active); for `Cc1cc(/C=C2\SC(=S)N(C)C2=O)c(C)n1-c1ccccc1O`, 18.4 µM (active). Same read-out and setting: for `COc1ccc(N/C=C/C(=O)c2cc(OC)c(OC)c(OC)c2)cc1` the value was 0.886 µM (active). Regarding `CCOC(=O)c1ccc(NC(=O)CSc2nc(-c3ccc(F)cc3)cc(C(F)(F)F)c2C#N)cc1`, the Potency was 9.2 µM (active). Turning to `Oc1sc(C=Nc2ccccc2)c2ccccc12`, the Potency is 18.4 µM (active). Still for that read-out and setting: for `COC(=O)CCS(=O)(=O)c1nc(-c2ccccc2)cc(C(F)(F)F)n1` the value was 12.5 µM (active). On to `O=[N+]([O-])c1ccc(N2CCN(Cc3ccccc3)CC2)c2c1no[n+]2[O-]`, for which the Potency is 12.5 µM (active). Same read-out and setting: for `COc1cccc(N2CC(O)=C(c3nc4ccccc4c(=O)[nH]3)C2=N)c1` the value was 2.23 µM (active).

On to `COc1ccc2c(c1)c1nc3ccccc3nc1n2Cc1ccc(OC(C)C)c(OC)c1`, for which the Potency was 23.1 µM (active). For the compound `O=C1/C(=C/c2ccc(O)cc2)SC(=S)N1CC1CCCO1` (configuration not stated), the max response was -5.85%. `O=C(CC1CC2CCC1C2)Nc1nc(-c2ccccn2)cs1` (configuration not stated): the max response was 10.6%.

Regarding `C=CCNc1nc(-c2ccccc2)c(C(=O)OCC)cc1C#N`, the Potency is 7.04 µM (active). `Cc1ccc(C=NNC(=O)c2cc(-c3cccnc3)nc3ccccc23)o1`: the Potency was 15.8 µM (active). On the same count and under the same terms, for `N#C/C(=C/c1ccc(N2CCOCC2)o1)c1ccc(Cl)cc1` the value was 2.31 µM (active). Consider `CCc1ccc(C(=O)NC(=S)Nc2ccc(N3CCOCC3)cc2)cc1`, for which the max response was 0.165%. Same read-out and setting: for `CCOC(=O)c1c(CC(C)C)csc1/N=C/C1C(=O)CCCC1=O` the value was -2.9%; for `COCCNC(=S)N/N=C(\C)c1ccc(OC(F)F)cc1`, -0.557%. For the compound `C/C(=N\NC(=O)c1cc(C)nc2ccccc12)c1ccncc1`, the max response was -20.6%. Same read-out and setting: for `C/C(CCC(C)C)=N\NC(=S)NCc1ccccc1` the value was -18.4%.

For `Cc1c(C(=O)C(=O)N2CC=C(c3ccccc3)CC2)c2ccccc2n1C`, the Potency was 7.04 µM (active). With `CCOC(=O)CSc1nc2c(c(=O)[nH]1)C(C)(CC)Cc1ccccc1-2` (configuration not stated), the Potency was 8.2 µM (active). With `O=C(Cc1ccccc1)NCc1ccc(-n2cccc2)cc1`, the Potency was 1.4 µM (active). With `Cc1cccc(C(=O)Nc2nnc(C3=COCCO3)o2)c1`, the max response was -1.82%. Consider `CCOC(=O)Nc1ccc2c3c(cccc13)-c1ccccc1-2`, for which the Potency is 2.31 µM (active). Still for that read-out and setting: for `COc1ccc(C(=O)/C=C2/c3ccccc3CC(C)(C)N2C)cc1` the value was 12.5 µM (active); for `CC(C)(C)C(=O)c1sc2nc(-c3cccs3)cc(C(F)(F)F)c2c1N`, 0.731 µM (active). Same read-out and setting: for `Cc1ccc(-c2nc(-c3cc4cccc(OCc5cccc(F)c5)c4oc3=O)no2)cc1` the value was 23.1 µM (active). Same read-out and setting: for `Cc1sc(-c2cc3c([nH]c2=O)CC(c2ccccc2)CC3=O)nc1-c1ccc(Cl)cc1` (configuration not stated) the value was 1.3 µM (active); for `CC(=O)/C(N=Nc1cc(C)ccc1O)=C(\C)O`, 20.6 µM (active). Take `CN(C)c1ccc(/C=N/N(CCO)C2=NS(=O)(=O)c3ccccc32)cc1`: the max response is -24.9%. As for `Cc1ccc2nc(-c3ccccn3)c(Nc3ccccc3C)n2c1`, the max response is 5.76%. As to `COc1ccc2c(n1)Sc1nc3ccccc3nc1N2`, the Potency is 3.26 µM (active). The same measure, in the same setting: for `CCOc1cc(C#N)c(NC(=O)c2cccnc2)cc1OCC` the value was 7.04 µM (active). In the case of `COc1ccccc1NC(=O)Cc1ccc(-c2ccccc2)cc1`, the max response is -14.2%.

In the case of `CCC(C)Sc1ccc(-c2nc3cc(C)ccn3c2NC2CCCCC2)cc1` (configuration not stated), the max response was 26.9%. As for `O=C(Nc1nc2c(F)cccc2s1)c1ccc([N+](=O)[O-])o1`, the max response was -8.08%. With `O=c1[nH]c2ccccc2n2c(C(F)(F)F)nnc12`, the Potency was 20.6 µM (active). The same measure, in the same setting: the same measure for `CC(C)CN(CC(C)C)S(=O)(=O)c1ccc(C(=O)Nc2sc3c(c2C(N)=O)CCN(C(C)C)C3)cc1`: 18.4 µM (active); for `CN(C)CCCNc1cc(N2CCN(C3CCCCC3)CC2)c2noc3c2c1C(=O)c1ccccc1-3`: 1.84 µM (active). For `O=C(N/N=C/c1ccc([N+](=O)[O-])o1)c1cn2ccc3ccccc3c2n1`, the max response is 3.73%. Consider `CCN1C(=O)/C(=C/C=C2\N(CC)c3cc(S(=O)(=O)N(C)C)ccc3N2c2ccccc2)SC1=S`, for which the Potency was 1.12 µM (active). On the same count and under the same terms, the same measure for `NC(=O)c1cccc(-c2ccnc3c2CC(C(=O)NCc2ccco2)O3)c1` (configuration not stated): 17.7 µM (active); for `CCCN1CCc2c(sc(NC(=O)c3ccc(S(=O)(=O)N(C)c4ccccc4)cc3)c2C(N)=O)C1`: 14.6 µM (active); for `O=C(/C=C/c1ccco1)NC(=S)Nc1cccc(-c2nc3ccccc3o2)c1`: 4.98 µM (active). In the case of `C=C(C)CNC(=S)NNC(=O)c1ccco1`, the max response was 8.06%.

Consider `Cc1ccc2nc(/C(C#N)=C\c3ccc([N+](=O)[O-])o3)[nH]c2c1`, for which the Potency is 18.4 µM (active). Turning to `N#Cc1c(-c2ccccc2F)cc(C2CC2)nc1SCC(=O)c1cccs1`, the Potency is 14 µM (active). As to `Cc1ccc(C)c(C2NC(=O)c3ccccc3N2)c1` (configuration not stated), the Potency was 7.9 µM (active). Consider `Cc1ccnc(NC(=S)NC(=O)/C=C/c2ccco2)c1`, for which the Potency is 6.27 µM (active). In the case of `C=CCSc1nc2ccccc2n1C(=O)/C=C/c1cc(OC)c(OC)c(OC)c1`, the Potency is 8.86 µM (active). `Fc1cccc(F)c1/C=N/NC(=S)Nc1cccnc1`: the max response was -2.63%.

Consider `COC(=O)c1ccc(NC(=O)CC2Nc3cc(C)c(C)cc3NC2=O)cc1` (configuration not stated), for which the Potency was 20.6 µM (active). Consider `CCN(CC)c1ccc2cc(-c3nnc(-c4cccc(Cl)c4)o3)c(=O)oc2c1`, for which the Potency is 2.59 µM (active).

For `O=C(NNC1=Nc2cccc3cccc1c23)c1ccc(Br)cc1`, the Potency is 23.1 µM (active). In the case of `CCN(CC)c1ccc2cc(-c3nc(-c4cc(OC)c(OC)c(OC)c4)no3)c(=O)oc2c1`, the Potency was 0.517 µM (active). Turning to `Cc1cc(N/N=C/c2ccc(O)cc2O)nc(-n2nc(C)cc2C)n1`, the max response is 2.12%. Regarding `COc1cccc(/C(O)=C/c2nc3ccc(C(=O)NCCc4ccc(Cl)cc4)cc3[nH]c2=O)c1`, the Potency was 20.6 µM (active).

Turning to `CCOc1ccc(NC(=O)Cn2c(=O)n(Cc3ccc(C(=O)NCc4ccc(C)cc4)cc3)c(=O)c3ccccc32)cc1`, the Potency was 13 µM (active). Regarding `CN(C)c1ccc(/C=C(/C#N)C(=O)NCc2ccccc2)o1`, the Potency is 1.84 µM (active).

Take `Cc1nc2c3cc(F)ccc3n(Cc3ccccc3F)c2s1`: the Potency is 14 µM (active). The same measure, in the same setting: for `CC(=O)c1cccc(-c2ccnc3c2CC(C(=O)NCc2ccco2)O3)c1` (configuration not stated) the value was 1.58 µM (active).

For `CCCCCCNc1ccc(/C=C/c2ccnc3ccccc23)cc1`, the Potency is 18.4 µM (active).

For the compound `CCOc1cc(/C=C(/C#N)C(=O)Nc2ccc(O)cc2)cc(Br)c1O`, the Potency was 17.7 µM (active). In the case of `Cc1ccc(-c2cc(-c3ccco3)c3c(N)c(C(=O)NN)oc3n2)cc1`, the Potency was 23.1 µM (active). The same measure, in the same setting: the same measure for `COc1ccc(C(=O)C[n+]2cccc3cc(Cl)ccc32)cc1`: 16.4 µM (active).

As for `CCOC(=O)c1csc(NC(=O)c2cc(-c3ccccn3)nc3ccccc23)n1`, the max response is -7.52%. As to `CCN(CC)c1ccc(/C=C/c2cccc[n+]2C)c(OC)c1`, the Potency is 7.04 µM (active). On the same count and under the same terms, for `Nc1c(C(=O)Nc2ccc(S(=O)(=O)N3CCCC3)cc2)sc2nc3cc4c(cc3cc12)CCC4` the value was 10.3 µM (active).

As to `COC(=O)c1cccc(NS(=O)(=O)c2ccc(OC)cc2)c1C`, the Potency was 7.04 µM (active). Take `CC(CC(=O)Nc1ccc2c(c1)c(=O)n(C)n2Cc1ccc(F)cc1)c1ccccc1` (configuration not stated): the max response is -26%. On the same count and under the same terms, for `CCCn1c(C2CCCN2c2nc(-c3cccc(Br)c3)cs2)nc2ccccc21` (configuration not stated) the value was -7.22%. For `COc1ccc(C(=O)C[n+]2cc(Br)cc3ccccc32)cc1`, the Potency is 8.2 µM (active).

For the compound `N#Cc1cccc(NC(=O)CSc2ccc3c4c(cccc24)C(=O)c2ccccc2-3)c1`, the Potency is 4.61 µM (active). Still for that read-out and setting: for `COc1cc(/C=C2/CCC/C(=C\c3cc(O)c(OC)c(Cl)c3)C2=O)cc(Cl)c1O` the value was 14.6 µM (active); for `Cc1c(C(=O)C(=O)N2CCCc3ccccc32)c2ccccc2n1C`, 11.2 µM (active); for `COc1ccc(C(=O)/C=C/Nc2ccc([N+](=O)[O-])cc2C)c(OC)c1`, 23.1 µM (active). On to `CC(C)CC(=O)NC(=S)N(Cc1ccccc1)Cc1ccccc1`, for which the max response was -12.5%.

With `Nc1nc(SCc2ccc(Cl)cc2Cl)nc2nc3c(cc12)CCCC3`, the Potency was 23.1 µM (active).

Consider `Cn1c2ccccc2c2ccc3c(c21)C(=O)C=CC3=O`, for which the max response is 10.2%.

Regarding `O=C(/C=C/c1cccs1)NCc1ccc2c(c1)OCO2`, the max response was -24.4%. `CCN1C/C(=C\c2cccc([N+](=O)[O-])c2)C(=O)/C(=C/c2cccc([N+](=O)[O-])c2)C1`: the Potency was 11.2 µM (active). Still for that read-out and setting: for `O=[N+]([O-])c1ccc(N/N=C/c2sc(N3CCOCC3)nc2-c2ccccc2)c(S(=O)(=O)Nc2ccccc2Cl)c1` the value was 2.91 µM (active). The same measure, in the same setting: for `O=c1[nH]ncc2c3ccccc3n(Cc3cccc(Cl)c3)c12` the value was 18.4 µM (active). Turning to `CCCCn1c(NC(=O)c2ccco2)c(S(=O)(=O)c2ccc(C)cc2)c2nc3ccccc3nc21`, the Potency was 20.6 µM (active).
